The results in this text go back to PubChem BioAssay (Tox21).

Each structure is given as a SMILES string. A number with no mark means an inactive call. Calls of active or inactive are those of the source. Calls follow the shape of the dose curve; as a rule, active = well fitted curve in the direction sought with a large enough effect in the repeat runs; inconclusive = weak or mixed curves; inactive = flat fitted curve, though single readings scatter.
% is scaled to controls: 0 for no effect and ±100 for the full control effect.

This assay in a line: qHTS assay to test for compound auto fluorescence at 535 nm (green) in HEK293 cell free culture (AID 720682). Particulars: cell-free medium, green autofluorescence 485/535 nm, stronger effect = higher value; series mostly up to 91.3 µM. The text has this: U.S. Tox21 Program National Center for Advancing Translational Sciences [NCATS] NIH Chemical Genomics Center [NCGC] U.S. Environmental Protection Agency [EPA] National Institutes of Environmental Health Sciences [NIEHS] National Toxicology Program [NTP] U.S. Food and Drug Administration [FDA] Tox21 Assay Overview: Compound auto fluorescence often interferes with screening of the compound library against various biological targets and signaling pathways. Some of these compounds may have fluorophoric properties. Such properties may interfere with the assay outputs resulting in false positives and/or negatives. To decrease such complications and ensure the compound activities are relevant in terms of biological response, the Tox21 10K compound library was screened for auto fluorescence. From the fluorophores used as reporter signals in our screening assays, the auto fluorescence equivalencies of compounds against three fluorophores have been evaluated: Triamterene, Fluorescein and Rose Bengal sodium for blue, green and red fluorescence, respectively. The fluorescence intensities were measured using Excitation/Emission wavelengths at 405/460nm, 485/535nm and 540/590nm for blue, green and red labels, respectively. This assay includes the green fluorescence data.
Tox21 Assay Protocol Summary: 5 uL of culture medium (DMEM containing 10% FBS) per well was dispensed into black wall/clear bottom 1536-well plates using a Multidrop Combi Dispenser (ThermoFisher Scientific, Waltham, MA). After 23 nL compound or DMSO vehicle was transferred into assay plate by a pintool work station (Kalypsys, San Diego, CA), fluorescence intensities in the assay plates were measured by an Envision (PerkinElmer, Shelton, CT) plate reader using three labels for measuring blue, green and red fluorescence at […] 460, 535 and 590nm respectively.
`CC(C)c1cccc(C(C)C)c1NC(=O)NS(=O)(=O)c1cc(C(C)(C)O)co1`: the call was inactive.

Consider `c1ccc(CNCc2ccccc2)cc1`, for which the molecule was classed as inactive. Turning to `c1ccc(OCc2ccc(CCCN3CCOCC3)cc2)cc1`, the outcome was inactive.

With `O=C(O)C1CCC(C(=O)O)CC1` (stereo not given), the molecule was classed as inactive. Still for that read-out and setting: the value for `COc1ccc(C(C)=O)cc1` was “inactive”. For `CCc1nn(C2CCCCC2)c2cc(C3(C#N)CCC(C(=O)O)CC3)ccc12` (stereo not given), the outcome was inactive. As for `O=C(O)[C@@H]1[C@H]2C[C@H]3c4[nH]c5ccccc5c4CCN3C[C@@H]2CC[C@@H]1O`, the activity change is -0.0263% [at 18.6 µM]. Turning to `O=C=NC1CCC(CC2CCC(N=C=O)CC2)CC1` (stereo not given), the call was inactive.

As for `FC(F)(F)C(F)(F)C(F)(F)C(F)(F)C(F)(F)C(F)(F)CCI`, the molecule was classed as inactive. In the case of `C=CCCCCCC`, the molecule was called inactive. As to `CCN(CC)CCOC(=O)C1(c2ccccc2)CCCC1`, the molecule was called inactive. In the case of `CC/C(=C\C(=N/O)C(N)=O)C(C)[N+](=O)[O-]` (stereo not given), the molecule was called inactive. For `CCCCCCCCCO`, the molecule was classed as inactive. On to `COCCCCCCCCOCCC[Si](C)(O[Si](C)(C)C)O[Si](C)(C)C`, for which the molecule was called inactive.

Take `CC(C)NCC(O)COc1ccc(CC(N)=O)cc1` (stereo not given): the molecule was classed as inactive. On the same count and under the same terms, the value for `N#CCc1cccc(C(F)(F)F)c1` was “inactive”. In the case of `O=c1c2ccccc2nnn1CCl`, the outcome was inactive. For `N=C(N=C(N)N)N1CCOCC1`, the activity change was -0.0209% [at 18.6 µM]. For the molecule `CC(O)C1CCCCC1` (stereo not given), the molecule was called inactive.

Take `c1ccc(-c2nc[nH]c2-c2ccccc2)cc1`: the molecule was classed as inactive. Consider `CCCCOC(=O)c1ccccc1C(=O)OCC(CC)CCCC` (stereo not given), for which the call was inactive.

Consider `CCCCCCOC(=O)CCC`, for which the result was inactive. As to `O=C(O)Cc1sc(-c2ccccc2)nc1-c1ccc(Cl)cc1`, the molecule was called inactive. On to `CC(C)CCCC(C)CCO` (stereo not given), for which the call was inactive. `CCCCCC(CO)CCC` (stereo not given): the molecule was classed as inactive. As to `Nc1nc(N)c(-c2ccccc2)s1`, the result was inactive.

With `CC(C)(C)c1ccc(OCC2CO2)cc1` (stereo not given), the molecule was called inactive. On to `N#Cc1cc2ccccc2c2ccccc12`, for which the molecule was classed as inactive.

Regarding `O=S1(=O)c2cccc3cccc(c23)N1CCCN1CCN(c2ccc(F)cc2)CC1`, the molecule was called inactive.

Take `Oc1ccc(Cc2ccccc2)cc1`: the molecule was called inactive. On to `Cc1ccccc1N=Nc1ccc(N=Nc2c(O)ccc3ccccc23)c(C)c1`, for which the result was inactive.

With `CC(Cc1cccc(C(F)(F)F)c1)NCCOC(=O)c1ccccc1` (stereo not given), the outcome was inactive.

On to `Nc1cnn([C@@H]2O[C@H](CO)[C@@H](O)[C@H]2O)c(=O)n1`, for which the molecule was classed as inactive. As for `Cc1cc(C)c(S(=O)(=O)O)cc1N=Nc1cc(S(=O)(=O)O)c2ccccc2c1O`, the outcome was inactive. With `C=CC(=O)OCC(C)OCC(C)OCC(C)OC(=O)C=C` (stereo not given), the molecule was classed as inactive. Take `Cc1nc2ccccc2n1Cc1ccc(Cl)cc1`: the outcome was inactive. On to `CCCCc1cc2ccccc2c(OCCN(C)C)n1`, for which the activity change is -0.13% [at 18.6 µM]. On to `O=CNc1ccccc1`, for which the molecule was called inactive. Still for that read-out and setting: the value for `Cn1c(NCCN(CCO)CCCc2ccc([N+](=O)[O-])cc2)cc(=O)n(C)c1=O` was “inactive”; that for `CC(C)(C)c1ccc(S)cc1` was “inactive”.
